Data: PubChem BioAssay AID720519 (National Center for Advancing Translational Sciences (NCATS), 2013)
Inconclusive results are not listed. A call without a number means that no potency is given here. Activity calls are given as the source filed them. The call rests on the fitted dose curve; in most records, active means well fitted activation curve with a large enough effect; inconclusive means small, poorly fitted or top-dose-only effect; inactive means flat fitted curve, though single readings scatter.

Assay: qHTS for Inhibitors of Cell Surface uPA Generation: Confirmatory Assay for Cherry-picked Compounds
Settings: cell surface uPA activity generation, qHTS confirmation; series mostly up to 115 µM
How it was run: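 RAW 264.7 cells at 4000/well, incubated overnight, then treated with compounds. After 24 h at 37 C, viability was read by ATPlite luminescence. An increase in signal indicates blocked uPA-dependent LF entry.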
Potency means the concentration at half of the fitted maximal effect.

SMILES | Potency
Cc1ccc(C23CC4CC(CC(C(=O)NN)(C4)C2)C3)cc1 | inactive
Cc1cc(SCc2ccc(Cl)cc2)nc(=O)[nH]1 | inactive
COc1ccccc1N=Nc1c(C)[nH]n(-c2ccccc2)c1=O | inactive
CCN(CC)S(=O)(=O)c1ccc(C(=O)Nc2cccc(C)c2)cc1 | inactive
COc1ccc(/C=C/C(=O)Nc2ccccc2Cl)cc1S(=O)(=O)N1CCOCC1 | inactive
COc1ccc(-c2cc3nc(C)cc(-c4ccc(OC)cc4)n3n2)cc1 | inactive
COc1cc(C2/C(=C(\O)c3ccc4c(c3)CC(C)O4)C(=O)C(=O)N2CC2CCCO2)cc(OC)c1OC (centres undefined) | inactive
CCOC(=O)C(CC)n1cnc2c(nnn2-c2ccccc2)c1=O (centres undefined) | inactive
COC(=O)c1cc(CNC(=O)c2ccc(N3CCCC3)c([N+](=O)[O-])c2)ccc1OC | inactive
CCC(=O)N1CCC(NC(=O)Nc2ccc(OC(F)(F)F)cc2)CC1 | inactive
CC(=O)c1ccc(OCCCCOc2ccc(C(C)=O)cc2)cc1 | inactive
O=C(/C=C/c1ccc(O)c(O)c1)O[C@@H]1C[C@](O)(C(=O)O)C[C@@H](O)[C@H]1O | inactive
Cc1ccc(Cl)c(N/C=C/C(=O)c2ccccc2)c1 | inactive
COCCn1nnnc1C(C(C)C)N1CCCC(C)C1 (centres undefined) | inactive
O=C(C[C@@H]1C/C=C\C[C@H](Cc2ccc(F)cc2)C(=O)OC[C@H]2CCCN2C1=O)N[C@H](CO)Cc1ccccc1 | inactive
COCCNC(=O)C(c1c[nH]c2ccccc12)N(C(=O)c1snc(C(N)=O)c1N)c1cccc(OC)c1 (centres undefined) | inactive
CC(=O)Oc1ccc(OC(C)=O)c(SCCCCCCl)c1 | inactive
COc1ccc(C)cc1NC(=O)NNC(=O)C1CCC(C(C)(C)C)CC1 (centres undefined) | inactive
COc1cc(/C=N/NC(=O)c2cc(-c3ccco3)nc3ccccc23)cc(OC)c1O | inactive
C#CCN1C=C(C(=O)OCC)C(C)NS1(=O)=O (centres undefined) | inactive

SMILES | Potency
CCN(C(=O)c1c(C)noc1C)c1c(N)n(Cc2ccccc2)c(=O)[nH]c1=O | inactive
O=C(CN1CCCC1)Nc1cccc(Cl)c1Cl | inactive
CC(=O)Nc1c2c(nn1-c1cccc(C)c1)CSC2 | inactive
O=S(=O)(c1ccc2nc(N3CCN(c4ccccc4)CC3)ccc2c1)N1CCCCC1 | inactive
Cn1c(SCC(=O)NCCc2ccccc2)ncc(C(=O)Nc2ccc(F)cc2)c1=O | inactive
CCc1ccc(NCc2nc(-c3ccccc3)no2)cc1 | inactive
CN(Cc1ccc(C(C)(C)C)cc1)C(=O)Cc1ccc(S(=O)(=O)N2CCOCC2)s1 | inactive
CCN(CC)S(=O)(=O)c1ccc(C(=O)Nc2nnc(COC)o2)cc1 | inactive
N#Cc1ccccc1Sc1ccccc1C(=O)Nc1ccc(Br)cc1 | inactive
Cc1ccc(NC2CCCN(C(=O)Cc3nonc3C)C2)cc1C (centres undefined) | inactive
Cc1ccnc(NS(=O)(=O)c2ccc(NC(=O)C3C4C=CC(C4)C3C(=O)O)cc2)n1 (centres undefined) | inactive
COC(=O)c1c(NC(=O)c2c(OC)cccc2OC)sc2c1C(C(=O)OC)CC2 (centres undefined) | 29.3 µM (active)
C/C(=N\NC(=S)NC(C)C)c1ccc(Cl)s1 | inactive
CCN(CC)CC(=O)Nc1sc2c(c1C(=O)c1ccccc1OC)CCC2 | 10.4 µM (active)
COc1ccc(NS(=O)(=O)c2c(C)n(C)c(=O)n(C)c2=O)cc1OC | inactive
CC(C)C(NC(=O)Cc1ccccc1)C(=O)N1CCN(c2cccc(Cl)c2)CC1 (centres undefined) | inactive
CCCNC(=O)COc1coc(CN2CCN(c3ccccc3OC)CC2)cc1=O | inactive
COC(/C=C/Nc1ccc(Cl)cc1)=C(C#N)C#N | inactive
O=C(CCS(=O)(=O)c1ccc2c(c1)NC(=O)CS2)NCc1cccs1 | inactive
